Test results as given in the supplement of paper PMC12067093, “Discovery and optimisation of a covalent ligand for TRIM25 and its application to targeted protein ubiquitination” (Chemical Science, 2025).
Targets with the largest changes are over-represented here; the source holds about 21,000 in all.

Compound: Cc1cc(ccc1-c1ccccc1)C(=O)N1CCCN(CC1)C(=O)CCl [compound 10]
Test: probe-labelled cysteine peptide fold change vs DMSO (competition) (log2 fold change); higher = less target engagement (more negative = stronger competition)
Conditions: THP-1, incubation time: 4 h
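Further: competitive profiling in live THP-1 cells: cysteine peptides tagged with an iodoacetamide desthiobiotin (IA-DTB) probe, intensity after compound treatment relative to DMSO-treated cells.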

UniProt Q9UNH7, sequence (Q9UNH7 whole entry, looked up): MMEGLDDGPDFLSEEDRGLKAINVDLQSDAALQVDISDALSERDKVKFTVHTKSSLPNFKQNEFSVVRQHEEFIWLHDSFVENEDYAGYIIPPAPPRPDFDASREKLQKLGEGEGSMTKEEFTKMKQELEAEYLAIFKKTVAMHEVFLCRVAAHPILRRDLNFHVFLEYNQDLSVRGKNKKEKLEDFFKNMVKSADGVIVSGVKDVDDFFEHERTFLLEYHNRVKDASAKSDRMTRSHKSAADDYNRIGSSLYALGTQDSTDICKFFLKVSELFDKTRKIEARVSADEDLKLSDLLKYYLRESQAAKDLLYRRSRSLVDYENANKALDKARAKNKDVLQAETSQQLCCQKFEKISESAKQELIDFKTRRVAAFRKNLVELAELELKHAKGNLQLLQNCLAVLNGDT
UniProt Q92673, sequence (Q92673 whole entry, looked up): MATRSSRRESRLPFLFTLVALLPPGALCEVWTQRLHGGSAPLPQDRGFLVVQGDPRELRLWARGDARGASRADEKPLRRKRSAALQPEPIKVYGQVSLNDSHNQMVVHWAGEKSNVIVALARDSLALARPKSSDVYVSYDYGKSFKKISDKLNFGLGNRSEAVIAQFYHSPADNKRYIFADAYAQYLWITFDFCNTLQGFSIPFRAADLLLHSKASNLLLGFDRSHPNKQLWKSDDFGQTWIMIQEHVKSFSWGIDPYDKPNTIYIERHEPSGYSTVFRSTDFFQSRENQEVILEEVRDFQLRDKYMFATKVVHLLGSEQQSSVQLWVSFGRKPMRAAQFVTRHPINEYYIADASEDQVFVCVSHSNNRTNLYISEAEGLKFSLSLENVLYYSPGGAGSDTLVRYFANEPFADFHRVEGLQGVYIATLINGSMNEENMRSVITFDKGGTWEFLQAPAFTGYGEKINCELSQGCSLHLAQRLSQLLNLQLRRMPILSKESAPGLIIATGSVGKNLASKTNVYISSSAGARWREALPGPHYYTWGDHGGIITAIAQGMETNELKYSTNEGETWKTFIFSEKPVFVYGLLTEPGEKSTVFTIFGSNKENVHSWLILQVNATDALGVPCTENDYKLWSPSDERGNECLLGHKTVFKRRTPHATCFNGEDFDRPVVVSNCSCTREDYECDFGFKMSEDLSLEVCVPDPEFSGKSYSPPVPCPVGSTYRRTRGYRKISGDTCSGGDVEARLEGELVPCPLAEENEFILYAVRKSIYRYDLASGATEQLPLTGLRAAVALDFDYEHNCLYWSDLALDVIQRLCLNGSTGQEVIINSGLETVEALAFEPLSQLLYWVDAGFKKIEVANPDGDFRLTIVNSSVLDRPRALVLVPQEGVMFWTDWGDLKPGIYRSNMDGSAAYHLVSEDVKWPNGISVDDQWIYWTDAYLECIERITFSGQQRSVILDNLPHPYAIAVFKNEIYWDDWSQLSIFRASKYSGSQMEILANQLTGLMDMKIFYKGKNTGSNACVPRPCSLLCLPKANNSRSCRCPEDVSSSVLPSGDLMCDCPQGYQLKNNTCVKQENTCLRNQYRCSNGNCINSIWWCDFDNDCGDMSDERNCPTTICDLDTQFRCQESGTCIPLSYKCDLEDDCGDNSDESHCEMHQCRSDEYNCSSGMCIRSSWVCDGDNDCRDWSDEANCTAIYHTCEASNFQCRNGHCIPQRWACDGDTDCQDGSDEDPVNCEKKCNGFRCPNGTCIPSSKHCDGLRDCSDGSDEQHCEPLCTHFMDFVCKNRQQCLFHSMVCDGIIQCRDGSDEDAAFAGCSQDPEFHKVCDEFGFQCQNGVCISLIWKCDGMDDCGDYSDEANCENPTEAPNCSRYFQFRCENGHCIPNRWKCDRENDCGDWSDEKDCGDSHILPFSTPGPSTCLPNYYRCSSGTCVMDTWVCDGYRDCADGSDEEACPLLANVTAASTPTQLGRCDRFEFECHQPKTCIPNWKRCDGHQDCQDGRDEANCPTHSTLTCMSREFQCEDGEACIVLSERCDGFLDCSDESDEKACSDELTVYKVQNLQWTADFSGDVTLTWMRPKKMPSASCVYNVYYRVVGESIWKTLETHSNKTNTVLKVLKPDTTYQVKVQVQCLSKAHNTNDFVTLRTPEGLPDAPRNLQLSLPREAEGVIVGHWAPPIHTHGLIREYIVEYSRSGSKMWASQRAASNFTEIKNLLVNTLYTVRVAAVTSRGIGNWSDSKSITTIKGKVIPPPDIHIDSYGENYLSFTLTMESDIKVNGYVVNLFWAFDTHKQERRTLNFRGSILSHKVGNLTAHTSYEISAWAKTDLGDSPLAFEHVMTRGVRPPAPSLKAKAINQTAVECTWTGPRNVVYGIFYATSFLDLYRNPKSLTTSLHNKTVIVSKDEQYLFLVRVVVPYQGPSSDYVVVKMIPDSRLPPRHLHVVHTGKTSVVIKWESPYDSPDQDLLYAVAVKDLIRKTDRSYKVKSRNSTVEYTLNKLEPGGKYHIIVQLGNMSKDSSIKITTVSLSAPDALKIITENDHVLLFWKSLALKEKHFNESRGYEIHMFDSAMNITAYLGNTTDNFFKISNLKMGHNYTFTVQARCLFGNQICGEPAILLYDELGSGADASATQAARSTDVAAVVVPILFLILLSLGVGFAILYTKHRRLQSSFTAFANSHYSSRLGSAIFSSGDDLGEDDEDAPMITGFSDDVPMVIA
UniProt P11388, sequence (P11388 whole entry, looked up): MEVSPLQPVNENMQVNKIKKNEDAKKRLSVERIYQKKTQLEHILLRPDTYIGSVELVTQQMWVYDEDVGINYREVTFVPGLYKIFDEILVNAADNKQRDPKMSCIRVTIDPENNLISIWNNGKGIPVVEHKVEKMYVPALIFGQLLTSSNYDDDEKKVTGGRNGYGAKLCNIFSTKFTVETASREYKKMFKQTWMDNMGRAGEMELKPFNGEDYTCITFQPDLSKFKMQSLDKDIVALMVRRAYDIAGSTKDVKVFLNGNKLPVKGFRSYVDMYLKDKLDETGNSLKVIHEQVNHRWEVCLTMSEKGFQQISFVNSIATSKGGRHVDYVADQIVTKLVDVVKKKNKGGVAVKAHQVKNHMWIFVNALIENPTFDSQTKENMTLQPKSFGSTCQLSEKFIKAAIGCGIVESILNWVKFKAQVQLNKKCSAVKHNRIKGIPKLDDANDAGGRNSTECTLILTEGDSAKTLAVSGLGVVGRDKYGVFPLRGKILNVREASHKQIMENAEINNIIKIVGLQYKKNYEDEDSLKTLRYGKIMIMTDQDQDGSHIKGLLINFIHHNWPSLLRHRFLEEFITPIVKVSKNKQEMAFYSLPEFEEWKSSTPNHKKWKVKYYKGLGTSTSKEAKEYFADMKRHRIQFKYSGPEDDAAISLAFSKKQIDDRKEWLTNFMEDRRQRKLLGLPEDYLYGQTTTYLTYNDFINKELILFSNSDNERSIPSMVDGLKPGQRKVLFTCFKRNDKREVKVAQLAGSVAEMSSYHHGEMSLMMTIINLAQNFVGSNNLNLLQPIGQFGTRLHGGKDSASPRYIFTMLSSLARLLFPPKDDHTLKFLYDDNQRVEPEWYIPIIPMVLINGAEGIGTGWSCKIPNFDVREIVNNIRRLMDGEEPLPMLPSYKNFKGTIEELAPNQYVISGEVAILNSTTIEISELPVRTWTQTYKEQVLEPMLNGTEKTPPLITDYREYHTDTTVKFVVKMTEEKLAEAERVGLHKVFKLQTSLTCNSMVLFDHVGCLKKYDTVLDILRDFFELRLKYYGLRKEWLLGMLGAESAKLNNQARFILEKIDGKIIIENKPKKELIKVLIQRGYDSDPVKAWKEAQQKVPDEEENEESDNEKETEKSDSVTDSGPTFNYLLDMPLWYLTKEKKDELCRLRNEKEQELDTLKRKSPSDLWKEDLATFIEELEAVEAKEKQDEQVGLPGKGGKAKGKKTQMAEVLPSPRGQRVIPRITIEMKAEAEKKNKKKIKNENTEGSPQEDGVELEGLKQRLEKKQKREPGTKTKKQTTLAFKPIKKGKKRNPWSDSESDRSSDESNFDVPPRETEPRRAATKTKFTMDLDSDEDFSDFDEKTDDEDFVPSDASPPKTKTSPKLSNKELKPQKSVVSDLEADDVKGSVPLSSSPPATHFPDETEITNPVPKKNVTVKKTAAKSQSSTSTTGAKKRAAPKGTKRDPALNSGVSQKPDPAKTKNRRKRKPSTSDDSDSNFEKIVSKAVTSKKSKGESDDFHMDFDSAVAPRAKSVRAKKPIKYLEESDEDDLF
UniProt Q9NXG2, sequence (Q9NXG2 whole entry, looked up): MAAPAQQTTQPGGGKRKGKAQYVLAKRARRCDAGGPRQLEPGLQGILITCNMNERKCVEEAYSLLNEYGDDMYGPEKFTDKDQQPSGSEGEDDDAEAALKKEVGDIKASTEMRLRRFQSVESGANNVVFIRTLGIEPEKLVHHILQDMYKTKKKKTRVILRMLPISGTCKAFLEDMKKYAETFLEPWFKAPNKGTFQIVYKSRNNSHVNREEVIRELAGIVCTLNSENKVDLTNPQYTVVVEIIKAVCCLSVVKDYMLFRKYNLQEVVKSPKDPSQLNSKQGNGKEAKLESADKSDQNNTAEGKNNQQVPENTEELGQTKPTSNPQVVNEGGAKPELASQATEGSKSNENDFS
UniProt Q15527, sequence (Q15527 whole entry, looked up): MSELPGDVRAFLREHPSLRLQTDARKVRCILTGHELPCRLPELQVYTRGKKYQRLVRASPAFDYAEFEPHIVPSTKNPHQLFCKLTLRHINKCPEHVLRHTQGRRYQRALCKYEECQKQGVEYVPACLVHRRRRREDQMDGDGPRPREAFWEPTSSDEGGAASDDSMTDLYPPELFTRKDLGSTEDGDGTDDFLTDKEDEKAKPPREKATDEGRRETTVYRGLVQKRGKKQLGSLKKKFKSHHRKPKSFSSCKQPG

Target	probe-labelled cysteine peptide fold change (10 µM)	probe-labelled cysteine peptide fold change (50 µM)
THUMPD1_Q9NXG2_31_CDAGGPR (UniProt Q9NXG2)	0.347	1.08
SURF2_Q15527_29+38_CILTGHELPCR (UniProt Q15527)	0.0902	-0.0729
STXBP5_Q5T5C0_697_SRQPSGAGLCDISEGTVVPEDR (UniProt Q5T5C0)	-0.389	-0.218
TET2_Q6N021_784_VEECFHGENQYSK (UniProt Q6N021)	-0.295	-0.385
TOP2A_P11388_170_LCNIFSTK (UniProt P11388)	-0.173	-0.0147
SNX6_Q9UNH7_149_TVAMHEVFLCR (UniProt Q9UNH7)	-0.37	-1.4
STRN_O43815_316_EDQCLMPEAWNVDQGVITK (UniProt O43815)	-0.23	-0.374
TLE1_Q04724_621_QFQGHTDGASCIDISNDGTK<|>TLE4_Q04727_624_QFQGHTDGASCIDISNDGTK (UniProt Q04727+Q04724)	-0.231	-0.0783
STXBP3_O00186_114_AAYIYFTDFCPDNLFNK (UniProt O00186)	0.0291	0.184
TNFAIP3_P21580_158_SQEFVETGLCYDTR (UniProt P21580)	-0.274	0.0322
TBC1D15_Q8TC07_184_YVVLCESPQDKR (UniProt Q8TC07)	0.0621	-0.0543
TBCD_Q9BTW9_1055_TLDHVLTHGCFDIFTTEEDHPFAVK (UniProt Q9BTW9)	-0.188	-0.0289
SORL1_Q92673_752_LEGELVPCPLAEENEFILYAVR (UniProt Q92673)	0.124	0.148
